# Reference: the supplement of paper PMC8253809
# Where “and” joins values, the source holds several entries; their conditions need not be identical. Equal values may be shown once.
# How the values were obtained:
# Test in all cases: growth inhibition (% activity, log2 RLU normalised to DMSO / staurosporine); higher = more growth inhibition
# Settings in all cases: 33 µM
# DIPGX29 = test system: DIPGX29 (H3.3 K27M diffuse intrinsic pontine glioma line)
# Summary of the method: (§1)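 Cells (pHGG lines and H9-derived neural stem cells) were plated on Geltrex-coated 384-well plates and exposed to approved drugs at a single final concentration of about 33 μM, in triplicate, for 7 days at 37 °C, 5% CO2. Log2-transformed CellTiter-Glo luminescence was normalised per plate to % activity between solvent and positive control wells, and the growth-inhibition value is the median over replicates.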
# DIPGX37 = test system: DIPGX37 (H3.3 K27M diffuse intrinsic pontine glioma line)
# Summary of the method: as §1
# DIPGX7 = test system: DIPGX7 (H3.3 K27M diffuse intrinsic pontine glioma line)
# Summary of the method: as §1
# DIPGX9 = test system: DIPGX9 (diffuse intrinsic pontine glioma line)
# Summary of the method: as §1
# HGGX39 = test system: HGGX39 (paediatric high-grade glioma line)
# Summary of the method: as §1
# HGGX6 = test system: HGGX6 (H3.3 G34R paediatric high-grade glioma line)
# Summary of the method: as §1
# HNSC = test system: HNSC
# Summary of the method: as §1
# SUDIPGIV = test system: SUDIPGIV (diffuse intrinsic pontine glioma line)
# Summary of the method: as §1
# SUDIPGVI = test system: SUDIPGVI (diffuse intrinsic pontine glioma line)
# Summary of the method: as §1
# SUDIPGXIII = test system: SUDIPGXIII (diffuse intrinsic pontine glioma line)
# Summary of the method: as §1
SMILES,growth inhibition (DIPGX29),growth inhibition (DIPGX37),growth inhibition (DIPGX7),growth inhibition (DIPGX9),growth inhibition (HGGX39),growth inhibition (HGGX6),growth inhibition (HNSC),growth inhibition (SUDIPGIV),growth inhibition (SUDIPGVI),growth inhibition (SUDIPGXIII)
CO[C@H]1C[C@@H]2CC[C@@H](C)[C@@](O)(O2)C(=O)C(=O)N2CCCC[C@H]2C(=O)O[C@H]([C@H](C)C[C@@H]2CC[C@@H](O)[C@H](OC)C2)CC(=O)[C@H](C)/C=C(\C)[C@@H](O)[C@@H](OC)C(=O)[C@H](C)C[C@H](C)/C=C/C=C/C=C/1C,6.5%,0.955%,6.15%,16.4%,10.5%,10.3%,10.4%,4.5%,6.53%,0.792%
Cc1ccc(NC(=O)c2ccc(CN3CCN(C)CC3)cc2)cc1Nc1nccc(-c2cccnc2)n1,4.56% and 0.376%,3.89% and 0.0929%,5.28% and 3.03%,2.43% and -0.42%,8.41% and 4.83%,5.52% and -1.5%,3.25% and -0.323%,4.42% and 1.82%,4.93% and -0.526%,-15.8% and 0.752%
CN(C)CCCN1c2ccccc2CCc2ccccc21,-0.201%,2.87%,0.728%,1.54%,6.76%,3.35%,3.17%,2.4%,-0.367%,2.4%
CC(S)C(=O)NCC(=O)O (stereo not given),0.154%,-1.2%,-0.0217%,1.07%,2.86%,0.336%,0.528%,-0.0269%,-0.507%,-0.969%
CC(C)(Sc1cc(C(C)(C)C)c(O)c(C(C)(C)C)c1)Sc1cc(C(C)(C)C)c(O)c(C(C)(C)C)c1,-2%,-0.535%,-0.766%,-0.47%,-0.682%,-1.24%,1.54%,-1.38%,-2.9%,1.85%
O=C(O)c1ccccc1,-1.57%,1.08%,-0.546%,-0.0449%,0.585%,-1.44%,1.02%,1.15%,-2.88%,1.73%
COc1ccc(CN2CCN(C(c3ccc(F)cc3)c3ccc(F)cc3)CC2)c(OC)c1OC,3.37%,4.29%,2.14%,3.16%,7.88%,4.43%,7.5%,2.85%,3.72%,-11.1%
OCC(CO)N[C@H]1C[C@](O)(CO)[C@@H](O)[C@H](O)[C@H]1O,-0.323%,0.847%,-1.4%,0.186%,0.139%,-0.0513%,-1.53%,-0.574%,0.28%,0.0745%
O=C1O[C@H]([C@@H](O)CO)C([O-])=C1O.[Na+],-5.78%,-2.29%,-0.532%,-4%,-3.28%,-5.19%,6.78%,-3.14%,-6.63%,2.95%
CN(C)c1nc(N(C)C)nc(N(C)C)n1,-3.35%,-1.75%,-1.42%,-3.04%,-3.6%,-3.16%,-5.97%,-3.04%,-2.53%,-0.234%
CCCCC(=O)O[C@H]1CC[C@H]2[C@@H]3CCc4cc(O)ccc4[C@H]3CC[C@]12C,2.95%,4.39%,2.96%,8.03%,1.99%,-1.05%,72.8%,2.52%,-2.97%,1.55%
CN1c2cc(O)c(N=NC(N)=O)cc2CC1S(=O)(=O)O (stereo not given),-0.566%,-0.439%,-0.368%,-0.808%,-0.659%,0.668%,-5.18%,-0.34%,0.422%,-12.4%
COc1cc(OC)c(C(=O)CCCN2CCCC2)c(OC)c1,-0.72%,1.82%,0.0577%,0.123%,1.04%,-0.405%,-0.558%,-0.0523%,0.936%,2.53%
CC(=O)NC[C@H]1CN(c2ccc(N3CCOCC3)c(F)c2)C(=O)O1,0.341%,-2.02%,0.521%,1.07%,3.34%,1.89%,6.16%,4.69%,1.21%,1.55%
CCC(C)(C)C(=O)O[C@H]1C[C@@H](C)C=C2C=C[C@H](C)[C@H](CC[C@@H]3C[C@@H](O)CC(=O)O3)[C@H]21,6.91%,-7.26%,9.48%,1.4%,15.7%,11.3%,60.4%,19%,-11.4%,3.91%
C[C@H](CS)C(=O)N1CCC[C@H]1C(=O)O,0.445%,-0.171%,1.27%,1.57%,1.84%,-1.72%,2.42%,-0.14%,-0.111%,-0.989%
COC(=O)Nc1nc2cc(C(=O)c3ccc(F)cc3)ccc2[nH]1,5.17%,7.48%,3.54%,6.48%,-0.271%,3.94%,63.6%,-1.42%,0.822%,5.19%
CCOC(=O)c1ncn2c1CN(C)C(=O)c1cc(F)ccc1-2,1.51%,1.71%,0.351%,4.52%,2.75%,0.552%,0.0947%,-1.75%,2.57%,2.26%
O=c1[nH]c(=O)n([C@H]2C[C@H](O)[C@@H](CO)O2)cc1I,0.0722%,-1.6%,-3.14%,-0.0918%,-2.1%,-0.2%,17.9%,-1.37%,-0.112%,0.635%
CN(C)C(=N)NC(=N)N,-1.21%,-7.32%,-1.41%,-1.73%,-3.04%,-0.131%,-0.258%,-2.86%,-9.44%,-1.47%
CC(C)c1nc(CN(C)C(=O)N[C@@H](CCN2CCOCC2)C(=O)N[C@H](CC[C@H](Cc2ccccc2)NC(=O)OCc2cncs2)Cc2ccccc2)cs1,3.78%,0.997%,0.492%,2.24%,2.07%,1.63%,1.95%,-0.101%,3.61%,-0.613%

SMILES,growth inhibition (DIPGX29),growth inhibition (DIPGX37),growth inhibition (DIPGX7),growth inhibition (DIPGX9),growth inhibition (HGGX39),growth inhibition (HGGX6),growth inhibition (HNSC),growth inhibition (SUDIPGIV),growth inhibition (SUDIPGVI),growth inhibition (SUDIPGXIII)
CCOC(=O)n1ccn(C)c1=S,1.7%,2.04%,0.732%,1.21%,0.889%,2.62%,0.384%,-0.192%,2.2%,-16.1%
CCCCOc1cc(C(=O)NCCN(CC)CC)c2ccccc2n1,8.77%,4.81%,9.69%,3.99%,6.11%,5.06%,13.1%,2.91%,3.16%,1.33%
CNCCCC12CCC(c3ccccc31)c1ccccc12,-1.06%,-0.189%,1.34%,-1.84%,-0.798%,-0.808%,27.6%,-1.99%,-4.58%,0.908%
NCCC(O)(P(=O)(O)O)P(=O)(O)O,0.943%,2.91%,2.33%,0.0373%,2.9%,1.86%,2.52%,1.34%,2.52%,0.475%
CCCCc1oc2ccccc2c1C(=O)c1cc(I)c(OCCN(CC)CC)c(I)c1,11.5%,3.87%,16.3%,3.8%,8.92%,12.4%,34.9%,6.94%,3.07%,7.05%
CCS(=O)(=O)CCn1c([N+](=O)[O-])cnc1C,-0.456%,1.05%,-1.24%,-0.171%,-0.367%,-1.57%,-1.98%,-0.809%,-3.73%,0.464%
CC(=O)N[C@@H](CS)C(=O)O,-0.541%,1.66%,0.31%,-0.364%,-0.994%,-2.9%,1.29%,0.64%,0.65%,0.374%
C1N2CN3CN1CN(C2)C3,1.11%,3.51%,1.18%,2.53%,3.89%,2.47%,0.987%,1.56%,1.89%,-0.234%
CNNCc1ccc(C(=O)NC(C)C)cc1,2.14%,-0.517%,2.87%,1.95%,3.29%,0.0869%,6.38%,-0.464%,2.55%,-0.216%
COCCCC/C(=N\OCCN)c1ccc(C(F)(F)F)cc1,1.49%,4.31%,1.46%,3.17%,4.47%,-0.782%,-3.83%,2.23%,0.798%,2.91%
COc1cc(C(=O)NS(=O)(=O)c2ccccc2C)ccc1Cc1cn(C)c2ccc(NC(=O)OC3CCCC3)cc12,-0.736%,1.77%,0.79%,-1.19%,1.49%,-2.28%,-0.546%,-0.0974%,1.76%,0.405%
CN(C)CCOC(C)(c1ccccc1)c1ccccn1 (stereo not given),-1.53%,-0.506%,0.0494%,-1.25%,0.245%,-0.355%,-1.65%,-0.218%,-0.777%,0.1%
OC1(c2ccc(Cl)c(C(F)(F)F)c2)CCN(CCCC(c2ccc(F)cc2)c2ccc(F)cc2)CC1,22.5%,-5.49%,5.28%,-1.11%,4.1%,4.08%,71.6%,4.36%,-7.48%,51.7%
Clc1ccc(CSC(Cn2ccnc2)c2ccc(Cl)cc2Cl)cc1 (stereo not given),3.26%,-0.102%,3.59%,1.99%,11.1%,8.31%,9.42%,16.1%,3.55%,10.8%
CC(C)/N=c1\cc2n(-c3ccc(Cl)cc3)c3ccccc3nc-2cc1Nc1ccc(Cl)cc1,12.5%,10.3%,11.1%,5.47%,10%,7.37%,66.1%,21.9%,5.83%,5.35%
CCN(CCCc1ccccc1)CCCc1ccccc1,2.04%,0.545%,5.69%,0.438%,7.1%,5.46%,4.87%,0.248%,-1.23%,-0.1%
NC(CO)(CO)CO,0.378%,1.73%,0.549%,1.18%,1.76%,0.412%,0.671%,1.48%,2.52%,0.677%
C[C@H](N[C@@H](CCc1ccccc1)C(=O)O)C(=O)N1CCC[C@H]1C(=O)O,-1.89%,-2.46%,0.194%,-1.9%,-1.61%,-3.59%,-1.1%,-2.75%,-6.88%,-1.42%
COCCOC(=O)C1=C(C)NC(C)=C(C(=O)OC(C)C)C1c1cccc([N+](=O)[O-])c1 (stereo not given),-0.32%,0.964%,-0.466%,0.313%,1.43%,-1.47%,2.29%,0.263%,1.28%,2.89%
CCN[C@H]1CN(CCCOC)S(=O)(=O)c2sc(S(N)(=O)=O)cc21,0.611%,0.875%,1.84%,0.558%,2.35%,2.83%,-0.529%,-0.244%,2.59%,-0.696%
CN1CCN(CCCN2c3ccccc3Sc3ccc(C(F)(F)F)cc32)CC1,14.9%,0.958%,12.3%,0.94%,7.39%,8.55%,9.67%,4.53%,-3.52%,0.946%
